This is an account of results in PubChem BioAssay (EPA / NIEHS).

Structures are written as SMILES. The source made the active and inactive calls. Rule for the calls: active = hit-call score of the fitted dose curve at least 0.9, where 1 is the maximum; inactive = score below 0.9.

Read-out in the assay: MYC, MYC (gene 4609)
As to the kind of experiment: LTEA_HepaRG_MYC: Life Technologies and Expression Analysis (LTEA) Assay for MYC using HepaRG (AID 2283518). The note with it: mRNA level, 48 h; actives raise or lower the signal. The gist of the method:
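Differentiated human HepaRG cells, plated 48 h then switched to serum-free induction medium, were exposed in duplicate for 48 h to 8-point half-log series up to 100 uM in 0.5% DMSO. MYC mRNA measured by qRT-PCR, normalized to ACTB/GAPDH/POLR2A.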
As for `CC(C)CCCCCCc1ccc(O)cc1`, the result was inactive.

On to `N#CSCSc1nc2ccccc2s1`, for which the outcome was inactive.

In the case of `CC(=O)S[C@@H]1CC2=CC(=O)CC[C@]2(C)[C@H]2CC[C@@]3(C)[C@@H](CC[C@@]34CCC(=O)O4)[C@H]12`, the call was inactive.

Turning to `O=C(c1ccc(O)cc1O)c1ccc(O)cc1O`, the compound was called inactive.

With `CCOC(=O)COc1cc(-n2ncc(C(F)(F)F)c(C)c2=O)c(F)cc1Cl`, the call was inactive.

Consider `OB(O)O`, for which the compound was called inactive.

On to `CCCCOC(=O)[C@@H](C)Oc1ccc(Oc2ccc(C(F)(F)F)cn2)cc1`, for which the compound was classed as inactive.

As for `CC(C)(C)[C@@H](O)[C@@H](Cc1ccc(Cl)cc1)n1cncn1`, the compound was called inactive.

For the compound `CCCN(CCC)C(=O)SCC`, the call was inactive.

Regarding `CCCCOC(=O)C(C)Oc1ccc(Oc2ccc(C(F)(F)F)cn2)cc1` (configuration not stated), the compound was called inactive.

Take `O=C(O)C1(C(=O)Nc2ccc(Cl)cc2Cl)CC1`: the compound was called inactive.

For `COC(=O)c1ccc(I)cc1S(=O)(=O)NC(=O)Nc1nc(C)nc(OC)n1`, the compound was classed as inactive.

One may read the AC50 as the midpoint of the concentration-response curve, whichever way the signal moves. For the compound `C=CCOC(Cn1ccnc1)c1ccc(Cl)cc1Cl` (configuration not stated), the AC50 was 36 µM (active).

Turning to `C#C[C@]1(O)CC[C@H]2[C@@H]3CCC4=CC(=O)CC[C@@H]4[C@H]3CC[C@@]21CC`, the compound was called inactive.

Regarding `C[C@]12C[C@H](O)[C@H]3[C@@H](CCC4=CC(=O)CC[C@@]43C)[C@@H]1CC[C@@H]2C(=O)CO`, the outcome was inactive.

Turning to `C#CCOC(=O)[C@@H](C)Oc1ccc(Oc2ncc(Cl)cc2F)cc1`, the result was inactive.

Consider `CCCCC(CC)CN1C(=O)C2C3C=CC(C3)C2C1=O` (configuration not stated), for which the result was inactive.

Turning to `O=C(O)c1ccccc1`, the result was inactive.

Consider `CCN(CC)C(=O)c1cccc(C)c1`, for which the outcome was inactive.

Turning to `CCCN(CCC)c1c([N+](=O)[O-])cc(C(F)(F)F)c(N)c1[N+](=O)[O-]`, the AC50 is 50 µM (active).

Regarding `Cc1nn(C)c(Oc2ccccc2)c1C=NOCc1ccc(C(=O)OC(C)(C)C)cc1`, the AC50 was 8.62 µM (active).

As to `COC(=O)c1ccccc1C(=O)O`, the compound was called inactive.

With `CCCOC(=O)c1ccc(C(=O)OCCC)nc1`, the call was inactive.

With `CCCOC(=O)NCCCN(C)C`, the result was inactive.

Regarding `O=C(Nc1ccc([N+](=O)[O-])cc1Cl)c1cc(Cl)ccc1O`, the AC50 was 2.28 µM (active).

As for `CCC(C)OC(=O)N1CCCCC1CCO` (configuration not stated), the compound was classed as inactive.

On to `S=C([S-])NCCNC(=S)[S-].[Mn+2]`, for which the AC50 was 8.74 µM (active).
